High-throughput results: PubChem, National Center for Advancing Translational Sciences (NCATS)
SMN2 splice up = SMN2 splice variant enhancement; HEK293 SMN2-luciferase splicing reporter, luminescence, 30-36 h; Potency, µM (series often up to 46.1 µM), without a hit: at the top dose activity change, positive = activation, hits mostly activators; actives 2.8% (n = 210,000); note: % of control where 0% means no effect; nearly all actives have a fitted effect of over 55% in size
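HEK293 cells carry an SMN2 […]–luciferase reporter in which exon 7 inclusion puts luciferase in frame. Cells were plated 10-12 h before compound addition, then incubated 30-36 h at 37C. ONE-Glo luminescence was read; sodium butyrate at 4.5 mM final served as control.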
FLuc counter = firefly luciferase modulation, counter-screen for miR-21 project; P08659; purified FLuc, Km substrates, luminescence inhibition; Potency, µM (series often up to 57.5 µM), inactives show at the top dose activity change, negative = inhibition, most hits filed as inhibitors; actives 6.9% (n = 360,000);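 note: plate controls were vehicle for no effect and reference inhibitor for full effect; nearly all actives have a fitted effect of over 55% in size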
Target sequence (P08659 whole entry, looked up): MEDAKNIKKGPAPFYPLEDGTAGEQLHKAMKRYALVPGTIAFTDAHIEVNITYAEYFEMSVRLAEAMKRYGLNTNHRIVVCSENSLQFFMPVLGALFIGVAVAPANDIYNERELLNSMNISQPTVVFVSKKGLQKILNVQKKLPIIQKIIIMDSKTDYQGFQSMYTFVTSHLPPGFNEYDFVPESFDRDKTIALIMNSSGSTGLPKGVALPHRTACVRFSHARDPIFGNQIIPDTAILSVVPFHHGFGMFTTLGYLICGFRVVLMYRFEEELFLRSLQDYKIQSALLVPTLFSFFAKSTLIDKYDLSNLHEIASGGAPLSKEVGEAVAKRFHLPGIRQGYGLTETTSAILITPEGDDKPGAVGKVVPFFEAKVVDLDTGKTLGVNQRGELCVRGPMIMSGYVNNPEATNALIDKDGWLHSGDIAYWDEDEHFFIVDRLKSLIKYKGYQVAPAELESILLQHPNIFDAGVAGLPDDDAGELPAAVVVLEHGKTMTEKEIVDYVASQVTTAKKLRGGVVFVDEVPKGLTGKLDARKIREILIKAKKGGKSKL
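Purified P. pyralis luciferase (10nM final) with 10uM D-luciferin and 10uM ATP (Km levels) in 50mM Tris acetate pH 7.5, 10mM Mg acetate, 0.01% Tween-20, 0.05% BSA; qHTS 6-point titration, ~60 µM downward; luminescence read.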
ELG1 genotoxic = induces genotoxicity in HEK293T cells with luciferase-tagged ELG1; Potency, µM (series often up to 46 µM), inactives show top-dose activity change, positive = activation, most hits filed as activators; HEK293T ELG1-luciferase reporter, luminescence, 16 h; actives 1.3% (n = 330,000); AID 504466; note: % of control where 0% means no effect; nearly all actives have a fitted effect of over 60% in size
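Genotoxicity was scored as increased ELG1-luciferase reporter signal, measured by ONE-Glo luminescence (30 min, room temperature). Compound or vehicle exposure of the HEK293T reporter cells lasted 16 hr at 37°C.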
Rab9 prom act = Rab9 promoter activation | actives 2.8% (n = 320,000) | Potency, µM (top dose mostly 9.22 µM), for inactives: top-dose activation, negative = inhibition, most hits filed as activators | Huh7 Rab9 promoter-luciferase reporter, luminescence, 24 h | AID 485297; note: % of control where 0% means no effect; nearly all actives have a fitted effect of over 60% in size
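Luciferase signal after 10 min detection reagent at ambient indicates Rab9 promoter upregulation; stably transfected Huh7 cells were treated 24 h with compound in DMSO at 37 °C, 5% CO2.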
NPC1 prom act = activates the NPC1 promoter; actives 2.4% (n = 320,000); AID 485313; Potency, µM (doses to about 9.22 µM), for inactives: at the top dose activation, hits mostly activators; Huh7 NPC1 promoter luciferase reporter, 24 h; note: % of control where 0% means no effect; nearly all actives have a fitted effect of over 60% in size
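NPC1 promoter–luciferase Huh7 cells; 24 h compound; luminescence.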
* marks the source's active call; other numbers are inactive results; [ ] = another dose, or the depositor's remark. Only some compounds are listed: those with a hit (about 7.5% of all), similar ones and a draw of the others. Calls come from the whole dose curve; as a rule, active = well fitted curve in the direction sought with a large enough effect; inconclusive = small, poorly fitted or top-dose-only effect, or another doubt; inactive = no such curve, though single readings can be large; an effect the other way counts as inactive or inconclusive. Potency is the fitted concentration of half-maximal effect.

For Cc1ccccc1CN1CCNC(=O)C1CC(=O)N(C)CCC1CCOCC1 (stereo not given) the results were FLuc counter 3%, ELG1 genotoxic 1%, Rab9 prom act 7% and NPC1 prom act 13%.
Screening O=C(NCCc1csc(-c2cccnc2)n1)c1ccco1 returned SMN2 splice up -10%, FLuc counter -1%, ELG1 genotoxic -4%, Rab9 prom act 7% and NPC1 prom act -1%.
For O=C(c1ccc(-c2cccc(C(F)(F)F)c2)o1)N1CCN(c2ccccc2)CC1 the results were FLuc counter 3%, ELG1 genotoxic 1%, Rab9 prom act 5% and NPC1 prom act 0%.
Screening CCc1nnc(NC(=O)CSc2nc(-c3ccccc3)cc(-c3ccc(F)cc3)c2C#N)s1 returned SMN2 splice up -16%, FLuc counter 6%, ELG1 genotoxic 2%, Rab9 prom act -2% and NPC1 prom act -7%.
COc1ccccc1Oc1ccc(S(=O)(=O)N2CCCC2)cc1 was read as SMN2 splice up -18%, FLuc counter -4%, ELG1 genotoxic -2%, Rab9 prom act -1% and NPC1 prom act 9%.
C[C@H](NC(=O)c1ccco1)C(=O)NNC(=O)COc1cccc(C(F)(F)F)c1 was read as ELG1 genotoxic 0%.
Screening O=C(Nc1ccccc1N1CCCC1)c1cc2ccccc2o1 returned SMN2 splice up 22µM*, FLuc counter 7.6µM*, ELG1 genotoxic 1%, Rab9 prom act 29% and NPC1 prom act inconclusive.
Screening COc1ccc(-c2nc(CC(=O)O)cs2)cc1 returned SMN2 splice up -5%, FLuc counter -7%, ELG1 genotoxic 3%, Rab9 prom act 0% and NPC1 prom act 3%.
`O=c1cc(-c2ccc(C3CCCCC3)cc2)[nH][nH]1` gave SMN2 splice up 9%, FLuc counter 11µM*, ELG1 genotoxic 17%, Rab9 prom act 1% and NPC1 prom act 4%.
`O=C(Nc1nnc(-c2ccncc2)o1)c1cccc(N2C(=O)CCC2=O)c1` gave SMN2 splice up -14%, FLuc counter -19%, ELG1 genotoxic 1%, Rab9 prom act 0% and NPC1 prom act -2%.
CC(=O)Nc1ccc(CN2CCCN(C)CC2)cc1 was read as FLuc counter 0%, ELG1 genotoxic -4%, Rab9 prom act -2% and NPC1 prom act -3%.
`O=C(Nc1cc2c(cc1Br)OCCO2)c1ccco1` gave SMN2 splice up 13µM*, FLuc counter 24µM*, ELG1 genotoxic inconclusive, Rab9 prom act 30% and NPC1 prom act 23%.
Oc1c(Cl)cc(Cl)cc1C=Nc1cc(C(F)(F)F)ccc1N1CCc2ccccc2C1 was read as FLuc counter 1.9µM*, ELG1 genotoxic inconclusive, Rab9 prom act inconclusive and NPC1 prom act inconclusive.
`Cc1ccc(/C=N/NC(=O)c2nn(C)cc2Cl)cc1` gave SMN2 splice up 11µM*, FLuc counter 1.5µM*, ELG1 genotoxic inconclusive, Rab9 prom act 3.5µM* and NPC1 prom act 3.5µM*.
Screening COc1ccc(C(=O)Nc2ccccc2C(=O)NC(Cc2c[nH]c3ccccc23)C(=O)O)cc1 (stereo not given) returned SMN2 splice up -10%, FLuc counter 15µM*, ELG1 genotoxic 3%, Rab9 prom act -3% and NPC1 prom act 2%.
`O=C(c1ccco1)N1N=C(c2ccccc2)CC1c1ccc2nccnc2c1` (stereo not given) gave FLuc counter 17µM*, ELG1 genotoxic 3%, Rab9 prom act -1% and NPC1 prom act -3%.
Screening CCc1ccc(S(=O)(=O)Nc2cccc(C3OCCCO3)c2)cc1 returned SMN2 splice up -39%, FLuc counter -13%, ELG1 genotoxic -10%, Rab9 prom act 1% and NPC1 prom act -10%.
`COc1cc2ccccc2cc1C(=O)Nc1ccccc1Cl` gave FLuc counter 3.4µM*, ELG1 genotoxic inconclusive, Rab9 prom act 26% and NPC1 prom act inconclusive.
Screening CC(=O)c1cccc(NC(=O)C2CCN(S(=O)(=O)c3ccc4[nH]c(=O)ccc4c3)CC2)c1 returned FLuc counter -1%.
For ClCc1nnc(-c2ccccc2)o1 the results were SMN2 splice up -6%, FLuc counter -9%, ELG1 genotoxic -1%, Rab9 prom act 0% and NPC1 prom act -4%.
Screening Nc1cc(C(=O)OCC(=O)c2ccc(CC(=O)N3CCOCC3)s2)ccc1Cl returned FLuc counter inconclusive, ELG1 genotoxic -1%, Rab9 prom act -4% and NPC1 prom act 0%.
Screening O=C(Nc1ccccc1C(=O)O)c1cc(S(=O)(=O)N2CCOCC2)cs1 returned SMN2 splice up 9%, FLuc counter 19µM*, ELG1 genotoxic 1%, Rab9 prom act 4% and NPC1 prom act 1%.
For CCCCCCCSc1nc(N)cc(=O)[nH]1 the results were SMN2 splice up -8%, FLuc counter -2%, ELG1 genotoxic 8%, Rab9 prom act -1% and NPC1 prom act 0%.
Screening CC(=O)Cc1nsc(NC(=O)c2ccc(-c3cccc(C(F)(F)F)c3)o2)n1 returned SMN2 splice up inconclusive, FLuc counter 9.5µM*, ELG1 genotoxic -3%, Rab9 prom act 1% and NPC1 prom act 0%.
Screening CN1C(=O)[C@H]2[C@@H](c3ccc(F)cc3)N3C(=O)c4ccccc4NC(=O)[C@@]3(C)[C@H]2C1=O returned FLuc counter 0%, ELG1 genotoxic 2%, Rab9 prom act -1% and NPC1 prom act -6%.
Screening Cc1cc(C)n(-c2nncc(-c3ccccc3)n2)n1 returned SMN2 splice up 7%, FLuc counter inconclusive, ELG1 genotoxic inconclusive, Rab9 prom act 9% and NPC1 prom act inconclusive.
O=C(Nc1ccc(-c2nc3cccnc3s2)cc1)C1CCCO1 (stereo not given) was read as SMN2 splice up 1.1µM*, FLuc counter 0.6µM*, ELG1 genotoxic inconclusive, Rab9 prom act 0.1µM* and NPC1 prom act 0.13µM*.
Cc1ccc(-c2cn3cccc(C)c3n2)cc1 was read as FLuc counter 1.1µM*, ELG1 genotoxic inconclusive, Rab9 prom act 1.4µM* and NPC1 prom act 4µM*.
`Cc1c(Cl)ccc2sc(NC(=O)c3ccco3)nc12` gave FLuc counter 5.4µM*, ELG1 genotoxic inconclusive, Rab9 prom act 4µM* and NPC1 prom act 2.8µM*.
`Fc1ccc(-c2csc3ncnc(N4CCN(c5ccccc5)CC4)c23)cc1` gave FLuc counter 1%, ELG1 genotoxic -2%, Rab9 prom act -4% and NPC1 prom act 1%.
Screening CNc1nnc(-c2cc3ccccc3oc2=O)s1 returned SMN2 splice up 13µM*, FLuc counter 4.8µM*, ELG1 genotoxic 18µM*, Rab9 prom act 1.4µM* and NPC1 prom act 1.4µM*.
For CCOC(=O)c1cc(=O)c2c([N+](=O)[O-])ccc(OC)c2o1 the results were SMN2 splice up 6%, FLuc counter 0%, ELG1 genotoxic 0%, Rab9 prom act -3% and NPC1 prom act 0%.
For Cc1cc(Cl)ccc1OCC(=O)Nc1cccc(S(=O)(=O)NC2=NCCCCC2)c1 the results were FLuc counter 13µM*, ELG1 genotoxic -5%, Rab9 prom act 1% and NPC1 prom act 8%.
